Source: PubChem BioAssay AID686979 (National Center for Advancing Translational Sciences (NCATS), 2013)
Values joined by “and” are separate entries in the source; they are usually repeats but may differ in a detail not shown here. Identical values can stand only once. Among all 420,000 compounds or so, about 50,000 (12%) were called active. Where a call stands in place of a potency, no number is given. Roughly 26% stayed inconclusive and do not appear here. Calls come from the whole dose curve; as a rule, active = well fitted inhibition curve with a large enough effect; inconclusive = small, poorly fitted or top-dose-only effect; inactive = flat fitted curve, though single readings scatter. This excerpt belongs to a sample that is enriched for actives. Some structures have more than one record in an assay (separate samples or runs), and their calls can disagree.

Experiment: qHTS for Inhibitors of human tyrosyl-DNA phosphodiesterase 1 (TDP1): qHTS in cells in presence of CPT; note: nearly all actives have a fitted effect of over 55% in size
Conditions: chicken DT40 Tdp1-/-;hTDP1 cells + 20 nM CPT, ATP luminescence, 48 h; series mostly up to 46.2 µM
How it was run: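 Cell growth measured by CellTiter-Glo luminescence after a minimum 48 h, 37 C compound exposure with 20 nM CPT in Tdp1-knockout DT40 cells stably expressing hTDP1, seeded 400/well; qHTS titration format.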
Potency is the fitted concentration of half-maximal effect.

Row | SMILES | Potency
1 | CCCCCCCC(=O)OC(CN1CCCCCC1)CN1CCCC1=O (stereo not given) | inactive
2 | NS(=O)(=O)c1ccc(NC(=O)COC(=O)c2ccc(Cl)nc2)cc1 | inactive
3 | CCc1c(-c2ccc(F)cc2)ncn1Cc1cccc(-c2ccccc2)c1 | 11.6 µM (active)
4 | CC(C)CNC(=S)NNC(=O)c1ccccc1OC(F)F | inactive
5 | O=C(N/N=C\c1cc(Br)c(Br)o1)C1COc2ccccc2O1 (stereo not given) | inactive
6 | COc1ccc(-c2c3c(=O)n(C)c(=O)n(C)c3cn2NC(C)=O)cc1 | inactive
7 | Cc1ccc(C(=O)NC(=S)NCc2cccnc2)cc1 | inactive
8 | CCOCCCNC(=O)C1(O)c2cc(Br)ccc2NC(=O)N1c1ccc(C)c(C)c1 (stereo not given) | inactive
9 | CCOC(=O)N1CCC(Nc2c(NCCCN3CCN(CC)CC3)c(=O)c2=O)CC1 | inactive
10 | O=C(NCCCCCCCCCNC(=O)C(F)(F)F)C(F)(F)F | inactive
11 | O=C(Cn1ncc2c3ccccc3n(Cc3ccccc3)c2c1=O)NCc1ccccn1 | inactive
12 | COCCNC(=O)c1cc(-c2cccc(Cl)c2)on1 | inactive
13 | COCCn1c(N)c(N(Cc2ccccc2)C(=O)C2CCCCC2)c(=O)[nH]c1=O | inactive
14 | Cc1ccc(C)c(S(=O)(=O)N2CCN(C(=O)Nc3ccccc3)CC2)c1 | inactive
15 | NC(=O)CSc1nnc(NC(=O)c2ccc3ccccc3c2)s1 | inactive
16 | CC(=O)Nc1ccc(NC(=O)CSc2nnnn2C2CCCCC2)cc1 | inactive
17 | CC(C)NC(=S)N1CCN(S(C)(=O)=O)CC1 | inactive
18 | CC(=O)Nc1cc(C(=O)O)ccc1S(=O)(=O)c1ccc(Cl)cc1 | inactive
19 | Nc1ccccc1Sc1cc(Cl)nnc1Cl | inactive
20 | O=S(=O)(Nc1ccccc1Br)c1cccs1 | inactive
21 | COc1cccc(CN(C)C(=O)CC[C@H]2O[C@@H](n3cnc4c(NC(=O)c5ccccc5)ncnc43)[C@H](O)[C@@H]2O)c1 | inactive
22 | COc1ccc(CCNS(=O)(=O)c2cn(C)nc2C)cc1 | inactive
23 | CCCC(=O)Nc1ccc(C(=O)N/N=C/c2ccc[nH]2)cc1 | inactive
24 | O=C(O)c1cc(Cl)c(Cl)cc1C(=O)Nc1cccc2ncccc12 | inactive
25 | Cc1nc(CC(=O)NNS(=O)(=O)c2ccc(F)c(Cl)c2)cs1 | inactive
26 | Cc1cc(C)c(-c2c(O)c3ccccc3n(C)c2=O)c(C)c1 | inactive
27 | CCCN(CCC)CCCNC(=O)Cn1cc2c(n1)-c1c(oc(C(=O)N3CCCC3)c1C)CC2 | inactive

Row | SMILES | Potency
28 | CC(C)(C)OC(=O)N/N=C/c1ccc(C(=O)O)cc1 | inactive
29 | COc1ccc(C(N)c2csc(NC(=O)Nc3cccc(C(F)(F)F)c3)n2)cc1 (stereo not given) | 18.4 µM (active)
30 | CCc1c(O)nc(SCC(=O)N2CCCCC2)n(-c2ccccc2C)c1=O | inactive
31 | C[C@H]1CN([C@@H](C)CO)C(=O)CCCn2nncc2CO[C@@H]1CN(C)Cc1ccc(Oc2ccccc2)cc1 | 23.1 µM (active)
32 | Cc1ccc(Oc2cc(NC(=O)CCCn3nc(C)c([N+](=O)[O-])c3C)cc([N+](=O)[O-])c2)cc1 | 16.4 µM (active)
33 | CCCCCCC(O)(CCN1CCCCC1)c1ccccc1 (stereo not given) | inactive
34 | Cc1ccc2c(NC(=O)C3CC3)cccc2n1 | inactive
35 | Cc1cc(/C=C2/NC(=O)NC2=O)c(C)n1-c1cccnc1 | inactive
36 | O=C(Cc1cccs1)N/N=C/c1ccc(OCc2ccccc2)cc1 | inactive
37 | COc1ccc(-c2nnc(SCC(=O)NC3CCCCC3)o2)cc1OC | 20.6 µM (active)
38 | CCS(=O)(=O)N1CCC(C(=O)N2CCN(c3ccccc3)CC2)CC1 | inactive
39 | CC(=O)c1ccc(NC(=O)C(C)N(C)CC(=O)Nc2ccccc2Cl)cc1 (stereo not given) | inactive
40 | Cc1cc(C)c(-c2csc(NC(=O)CCCc3nc4ccccc4c(=O)[nH]3)n2)c(C)c1 | 18.4 µM (active)
41 | CC(=O)N1CCN(CC(=O)Nc2ccc(SC(F)F)cc2)CC1 | inactive
42 | CCOC(=O)N1CCN(C(=O)C2CCN(Cc3ccc(OC)cc3OC)CC2)CC1 | inactive
43 | COCCCNC(=O)C1CC(=O)N(CCc2ccc(F)cc2)C1 (stereo not given) | inactive
44 | COc1ccc(-c2nn(-c3ccccc3)cc2/C=C\C(=O)N2CCOCC2)cc1[N+](=O)[O-] | inactive
45 | O=C(C[C@H]1C/C=C\C[C@@H](NC(=O)OCC2c3ccccc3-c3ccccc32)C(=O)O[C@@H](c2ccccc2)CNC1=O)N[C@H](CO)Cc1ccccc1 | 10.3 µM (active)
46 | O=C(O)C(c1cccs1)C1(O)CCCCC1 (stereo not given) | inactive
47 | CCN(CC)C(=O)CSc1nc2ccsc2c(=O)n1Cc1ccccc1Cl | 18.4 µM (active)
48 | Cc1nc2ccccc2cc1O | inactive
49 | CC(C)(C)C1CCC(NC(=O)c2cnn3c2NC(=C2CC2)C=C3C(F)F)CC1 (stereo not given) | 10 µM (active)
50 | O=C(Nc1ccccc1)c1ccco1 | inactive
51 | CCOC(=O)c1c(C)[nH]c(C(=O)NCCN2CCOCC2)c1C | inactive
52 | Cc1cccc(Cn2c(SCCO)nc3c2c(=O)n(C)c(=O)n3C)c1 | 25.9 µM (active)
53 | O=C(N/N=C/c1cccc(O)c1)c1cc2c(ccc3ccccc32)o1 | inactive
54 | O=C(NCCCN1CCOCC1)c1ccccc1NS(=O)(=O)c1ccc(F)cc1 | inactive

Row | SMILES | Potency
55 | S=C(NNC(=S)NC1CC2CCC1C2)NC1CC2C=CC1C2 (stereo not given) | inactive
56 | O=C(/C=C/c1ccccc1)Oc1coc(CSc2ncccn2)cc1=O | inactive
57 | COC(=O)C1=C(C(=O)OC)[C@@H]2N(C)c3ccccc3[C@@]23C[C@@H](C(=O)OC)N(C(=O)c2ccco2)C3=N1 | inactive
58 | c1ccc(-c2c[nH]c(-c3ccccc3)c2)cc1 | inactive
59 | CC(C)CC(O)C1CCN(C(=O)CCc2nnc(-c3ccc4c(c3)OCO4)o2)CC1 (stereo not given) | inactive
60 | CCOc1cc(C(=O)Nc2c(C)ccc3nsnc23)cc(OCC)c1OCC | inactive
61 | O=C(CCCCCN1C(=O)c2cccc3cccc(c23)C1=O)NCc1ccco1 | inactive
62 | COc1ccc(Cl)cc1NC(=O)c1oc(C)nc1C | inactive
63 | COc1ccc(-c2cc(NC=O)c3ncc(-c4ccccc4)n3c2)cc1OC | 6.51 µM (active)
64 | Cc1nnsc1C(=O)NCc1c(F)cccc1Cl | inactive
65 | CCc1cccc(C)c1N1C(=O)CN(Cc2ccccc2)C1=S | inactive
66 | Cc1ccc(NC(=O)/C(=C\c2ccccc2)NC(=O)c2ccco2)cc1 | inactive
67 | CC(=O)Nc1cccc(-c2cc(NC=O)c3ncc(-c4ccc(F)c(Cl)c4)n3c2)c1 | 23.1 µM (active)
68 | CCC(C)CN1CCC(CO)(Cc2ccccc2Cl)CC1 (stereo not given) | inactive
69 | Cc1cnc(CNc2nc(-c3cccnc3)nc3ccccc23)cn1 | inactive
70 | Cc1nc2ccccc2n1CC(=O)N/N=C/c1cccnc1 | inactive
71 | O=C(OCC(=O)N1CCN(c2ccccc2)CC1)c1ccc([N+](=O)[O-])s1 | 10.3 µM (active)
72 | Cc1cc(C)cc(NC(=O)CSc2nc3nccnc3c(=O)n2CCc2c[nH]c3ccccc23)c1 | 14.6 µM (active)
73 | COc1ccc(NC(=O)CNC(=O)Cn2ccc3ccccc3c2=O)c(OC)c1 | inactive
74 | CCOc1ccc(-c2cc3nc(C4CCN(C(=O)OC(C)(C)C)CC4)c(C(=O)Nc4cccc(CC)c4)cn3n2)cc1 | 23.1 µM (active)
75 | CCCCn1c(N)c(N(CCOC)C(=O)c2cccc(OCc3ccccc3)c2)c(=O)[nH]c1=O | inactive
76 | Cc1ccc(-c2nc3ccccc3[nH]c2=O)cc1 | inactive
77 | COC(C(=O)NCc1ccccc1C)c1ccccc1 (stereo not given) | inactive
78 | Cc1cccc(OCC(=O)NC2CC(C)(C)NC(C)(C)C2)c1 | inactive
79 | COc1ccc(CCn2ccc(O)c(Cc3ccc(Cl)cc3Cl)c2=O)cc1OC | inactive
80 | COc1ccccc1N1CCC(N2CCN(CC(C)(C)C)C(CCO)C2)CC1 (stereo not given) | inactive
81 | Cc1ccc2[nH]c(=O)c(CN(C)S(=O)(=O)c3cccc4nonc34)cc2c1 | inactive

Row | SMILES | Potency
82 | CC(C)C(c1nnnn1C1CCCCC1)N1CCN(C(=O)c2ccco2)CC1 (stereo not given) | inactive
83 | Cc1cc(NC(=O)COc2ccc([N+](=O)[O-])cc2)no1 | inactive
84 | CCOCCCNC(=O)C(NC(=O)CNC(=O)c1ccccc1)c1ccc(C)cc1 (stereo not given) | inactive
85 | Clc1ccc2nc(-c3ccccc3)nc(C(Cl)Cl)c2c1 | 0.164 µM (active)
86 | CC(=O)c1ccc(N2CCN(C(=O)CCc3ccccc3)CC2)cc1 | inactive
87 | O=C(Nc1c2c(nc3ccccc13)CCCC2)c1ccccc1Br | inactive
88 | Cn1nccc1/C=N\NC(=O)c1ccc(Cl)cc1 | inactive
89 | CCOC(=O)c1c(C)[nH]c(CCC(=O)NCCCN2CCN(c3cccc(Cl)c3)CC2)c1C | 13 µM (active)
90 | COc1ccc(C(CNC(=O)c2cc3c(s2)CCCC3)N2CCOCC2)cc1 (stereo not given) | inactive
91 | CCn1c(COc2cccc(OC)c2)nnc1SCC(=O)N1CCOCC1 | inactive
92 | CC1Cc2[nH][nH]c(=O)c2C(C2CC2)O1 (stereo not given) | inactive
93 | Cc1ccc(S(=O)(=O)N2CCCCC2)cc1C(=O)N1CCN(CCO)CC1 | inactive
94 | COc1ccc(C(=O)N2CCC(C(=O)Nc3ccc(C)cc3)CC2)cc1 | 18.4 µM (active)
95 | C/C(=N/NC(=O)CCc1ccccc1)c1ccco1 | inactive
96 | CCC1CCCCN1C(=S)NC(=O)c1ccco1 (stereo not given) | inactive
97 | COc1ccccc1CNC(=O)[C@@H]1CCCN1C(=O)[C@@H]1Cc2ccccc2CN1C(=O)OC(C)(C)C | 18.4 µM (active)
98 | O=C(c1ccc2c(c1)C(=O)N(c1ccc(Cl)cc1)C2=O)N1CCN(c2ccccn2)CC1 | inactive
99 | Cc1cc(C)cc(NS(=O)(=O)Cc2ccccc2)c1 | inactive
100 | COc1ccc(NC(=O)CSc2nnc(Cc3ccccc3)c(=O)n2N)cc1 | inactive
101 | COc1ccccc1OCCOc1ccc(/C=C2\C(=N)N3N=C(C)SC3=NC2=O)cc1 | inactive
102 | Cc1cc(C(=O)N2CCCC2(C)C(=O)O)c(C)o1 (stereo not given) | inactive
103 | O=C(Nc1cccc2ccccc12)c1onc2c1CCCC2 | 10.3 µM (active)
104 | COc1ccc(N2CCN(C(=O)c3ccc4c(Cl)c5c(nc4c3)CCCC5)CC2)cc1 | inactive and 20.6 µM (active)
105 | CCN(CC)CCOc1ccc2c(c1)C(=NNC(=O)c1ccccn1)c1cc(OCCN(CC)CC)ccc1-2 | 5.17 µM (active)
